Assay results: PMC7826789 (International Journal of Molecular Sciences, 2021)

Assays:
Settings in all cases: Compound Concentration (nM):1000
MRCKA = tested on: T1, MRCKA
T1 construct: gene CDC42BPA

MRCKB = tested on: T2, MRCKB
T2 construct: gene CDC42BPB

MST1R = tested on: MST1R
MST1 = tested on: T3, MST1
T3 construct: gene STK4

MST2 = tested on: T4, MST2
T4 construct: gene STK3

MST3 = tested on: T5, MST3
T5 construct: gene STK24

MST4 = tested on: MST4
MTOR = tested on: MTOR
MUSK = tested on: MUSK
MYLK2 = tested on: MYLK2
MYLK4 = tested on: MYLK4
MYLK = tested on: MYLK
MYO3A = tested on: MYO3A
MYO3B = tested on: MYO3B
NDR1 = tested on: T6, NDR1
T6 construct: gene STK38

NDR2 = tested on: T7, NDR2
T7 construct: gene STK38L

NEK10 = tested on: NEK10
NEK11 = tested on: NEK11
NEK1 = tested on: NEK1
NEK2 = tested on: NEK2
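Note: KINOMEscan scanMAX binding as percent activity remaining versus control; lower means stronger binding.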

Row | SMILES | Percent Control (MRCKA) [%] | Percent Control (MRCKB) [%] | Percent Control (MST1R) [%] | Percent Control (MST1) [%] | Percent Control (MST2) [%] | Percent Control (MST3) [%] | Percent Control (MST4) [%] | Percent Control (MTOR) [%] | Percent Control (MUSK) [%] | Percent Control (MYLK2) [%] | Percent Control (MYLK4) [%] | Percent Control (MYLK) [%] | Percent Control (MYO3A) [%] | Percent Control (MYO3B) [%] | Percent Control (NDR1) [%] | Percent Control (NDR2) [%] | Percent Control (NEK10) [%] | Percent Control (NEK11) [%] | Percent Control (NEK1) [%] | Percent Control (NEK2) [%]
1 | CCc1ccc(Oc2nccc(-c3c(-c4ccc(F)cc4)ncn3C3CCNCC3)n2)cc1 [SB-242719] | 68 | 17 | 100 | 88 | 66 | 90 | 61 | 89 | 100 | 80 | 98 | 100 | 87 | 100 | 92 | 96 | 99 | 100 | 100 | 96
2 | COc1ccccc1-c1cc(/C=C2\C(=O)Nc3ncc(Br)cc32)cc(Br)c1O [GW442130X] | 100 | 100 | 100 | 100 | 95 | 100 | 100 | 77 | 100 | 97 | 100 | 100 | 75 | 100 | 97 | 74 | 100 | 100 | 95 | 100
3 | CC1=C(C(=O)Nc2ccc3[nH]ncc3c2)C(c2ccc3ccccc3c2)CC(=O)N1 (centres unmarked) [GSK270822A] | 100 | 85 | 46 | 93 | 73 | 90 | 53 | 100 | 95 | 100 | 78 | 93 | 90 | 100 | 28 | 61 | 65 | 81 | 87 | 85
4 | CC(C)COC(=O)c1ccc2c(c1)/C(=C/Nc1ccc(S(N)(=O)=O)cc1)C(=O)N2 [GW416981X] | 100 | 100 | 100 | 100 | 1.1 | 98 | 31 | 100 | 100 | 100 | 100 | 100 | 100 | 100 | 66 | 100 | 100 | 100 | 94 | 100
5 | COc1cc(C=NNc2ncnc3c2cnn3-c2ccccc2)ccc1O [GW513184X] | 100 | 100 | 29 | 100 | 94 | 100 | 58 | 93 | 100 | 43 | 100 | 100 | 100 | 95 | 100 | 100 | 100 | 100 | 100 | 100
6 | Cl.O=C(Nc1ccc(Oc2ccc3[nH]c(NC(=O)c4ccccc4)nc3c2)cc1)Nc1cc(C(F)(F)F)ccc1F [GW709042A] | 85 | 90 | 100 | 73 | 100 | 100 | 69 | 82 | 19 | 91 | 100 | 99 | 100 | 100 | 100 | 100 | 100 | 100 | 89 | 100
7 | COc1cccc(-c2c[nH]c3c(N/N=C/c4ccncc4)ncnc23)c1 [GW814408X] | 100 | 100 | 88 | 100 | 100 | 74 | 21 | 100 | 100 | 68 | 100 | 100 | 100 | 100 | 93 | 98 | 92 | 100 | 95 | 100
8 | COc1ccc2c(-c3ccnc(Nc4cccc(OC(F)(F)F)c4)n3)cnn2n1 [GW810372X] | 100 | 99 | 100 | 100 | 100 | 98 | 60 | 100 | 100 | 100 | 60 | 100 | 100 | 100 | 100 | 96 | 100 | 100 | 85 | 100
9 | CCS(=O)(=O)c1ccc(OC)c(Nc2ncc(-c3cccc(OC)c3)o2)c1 [GW580509X] | 100 | 100 | 100 | 100 | 100 | 100 | 100 | 100 | 100 | 100 | 100 | 94 | 97 | 100 | 100 | 100 | 100 | 100 | 98 | 100
10 | Cl.O=C(O[C@H]1CN[C@H](C#Cc2cc3ncnc(Nc4ccc5c(cnn5Cc5ccccc5)c4)c3s2)C1)N1CCOCC1 [GSK200398A] | 100 | 86 | 100 | 100 | 100 | 83 | 100 | 100 | 100 | 100 | 91 | 100 | 100 | 100 | 100 | 100 | 96 | 100 | 68 | 72
